Bioassay records: PubChem, The Scripps Research Institute Molecular Screening Center
Only some compounds are listed: those with a hit (about 2.5% of all), similar ones and a draw of the others.
ASK1 primary = human ASK1 kinase inhibition, primary screen. Q99683. AlphaScreen MKK6 phosphorylation by ASK1, luminescence. inhibition, % at 7.44 µM. hit rate 0.99% among 22,000; in the data active = inhibition above about 35%
ULK1 primary = blocks human autophagy kinase ULK1; O75385; AlphaScreen Atg13 phosphorylation by ULK1, luminescence; inhibition, % at 5.96 µM; hit rate 1.9% among 30,000; in the data active = inhibition above about 43%
Large screens that a line does not name were inactive.

O=C(NC1CC1)c1ccc2cncc(-c3ccsc3)c2n1	none (no result: ASK1 primary)
CC(C)N(CCNc1cc(Nc2nc3ccccc3n2C)nc(N)n1)C(C)C	none
COc1cc(Nc2cc(C)nc(Nc3cccnc3)n2)cc(OC)c1OC	ULK1 primary 45
NC(C(=O)N1CCC(Nc2ccc3[nH]c(=O)ccc3c2)CC1)c1ccc(Cl)cc1 (configuration not stated)	none
COc1ccc(CCNc2nc(NC3CCN(Cc4ccccc4)CC3)nc3c2ncn3Cc2ccc(C(F)(F)F)cc2)cc1	none
CNC(=O)c1ccccc1Nc1cc(Nc2ccc(C(=O)N(C)C)cc2C)ncc1C(F)(F)F	ULK1 primary 78
NCC(O)c1ccc(O)c(O)c1 (configuration not stated)	ULK1 primary 80 (no result: ASK1 primary)
Cc1cnc(-c2ccc(N3CCOCC3)nc2)nc1Nc1ccc(N2CCOCC2)cc1	ULK1 primary 52
Cc1cnc(NCCN2CCOCC2)nc1NCCN(C(C)C)C(C)C	none
CC(C)n1cnc2c(Nc3ccc(N4CCOCC4)cc3)nc(Nc3ccncn3)nc21	ULK1 primary 52
CCCNC(=O)c1cnc(Nc2cccc(N(C)C)c2)s1	none
COc1cc(Nc2nc(-c3ccc(N4CCOCC4)nc3)ncc2C)cc(OC)c1OC	ULK1 primary 89
COc1ccc(Nc2nc(C)cc(NCCCN3CCOCC3)n2)cc1	none
CC1CN(C(=O)c2ccccc2)C(C)CC1O (configuration not stated)	none (no result: ASK1 primary)
O=C(Nc1ccc2[nH]ncc2c1)C1CCCNC1 (configuration not stated)	none
O=C1CCCN1CCCNc1nc(Nc2ccc(-n3ccnc3)cc2)nc2nc[nH]c12	ULK1 primary 58
CNC(=O)c1ccccc1Nc1cc(NC(=O)Cc2ccc(F)cc2)ncc1C(F)(F)F	ULK1 primary 57
COc1ccc(-c2nc3s/c(=C\c4cccc(OC)c4OC)c(=O)n3n2)cc1	none (no result: ASK1 primary)
Cc1c(C)c2c(c(C)c1OC(=O)CCC(=O)O)CC[C@@](C)(CCC[C@H](C)CCC[C@H](C)CCCC(C)C)O2	ULK1 primary 73 (no result: ASK1 primary)
Cc1cnc(Nc2ccc(N3CCOCC3)cc2)nc1NCCCN1CCCC1=O	ULK1 primary 44
CC(=O)OC[C@H]1O[C@@H](OC(C)=O)[C@H](OC(C)=O)[C@@H]1OC(C)=O	none (no result: ASK1 primary)
Cc1nn(C)c(C)c1-c1nc2ccc(C(=O)NCCc3ccc(O)cc3)cc2s1	none
CC(=O)c1cccc(-c2ncc(C(=O)NCc3cccnc3)s2)c1	none
CN(C)c1cccc(Nc2nc(NCCOc3ccccc3)c3[nH]cnc3n2)c1	none
COc1cc(Nc2cc(NCc3ccccc3)nc(N)n2)cc(OC)c1OC	none
CNC(=O)c1ncccc1Nc1cc(Nc2ccc(C(=O)N(C)C)cn2)ncc1C(F)(F)F	ULK1 primary 56
Cn1c(Nc2cc(NCCN3CCOCC3)nc(N)n2)nc2ccccc21	none
CN(C)c1ccc(O)c2c1C[C@H]1C[C@H]3[C@H](N(C)C)C(=O)C(C(N)=O)=C(O)[C@@]3(O)C(=O)C1=C2O	none (no result: ASK1 primary)
COc1cc2nc(NCc3cccnc3)nc(Nc3ccc(N4CCOCC4)cc3)c2cc1OC	none
CNC(=O)c1ccccc1Nc1cc(NC(=O)Cc2cccs2)ncc1C(F)(F)F	ULK1 primary 46
N[C@@H]1CC[C@@H](C(=O)Nc2ccc3cnccc3c2)C1	none
NC(=O)c1ccc(-c2nc(NCc3cccc(C(F)(F)F)c3)c3ncn(-c4ccsc4)c3n2)cc1	none
CC(C)n1cnc2c(Nc3ccc4c(c3)OCO4)nc(Nc3ccccc3)nc21	none
CC1=NN(C(N)=S)C(=O)C1N=Nc1ccc(S(=O)(=O)O)c2ccccc12 (configuration not stated)	none (no result: ASK1 primary)
O=C(Nc1ccc2[nH]ncc2c1)[C@H](O)c1ccccc1	ULK1 primary 49
O=C(Nc1ccc2[nH]ncc2c1)C1CCN(C(=O)[C@H](O)c2ccccc2)CC1	none
Cc1ccc(-c2cnc(N3CCN(C)CC3)nc2)cc1	none (no result: ASK1 primary)
CC(=O)Nc1ccc(NC(=O)c2csc(-c3ccccc3)n2)cc1	none
Cc1nc(C)n(-c2ccc(Nc3nccc(-c4cc(F)cc(-c5cnoc5)c4)n3)cc2)n1	ULK1 primary 45
CCNc1ncc(C(=O)NC2CC2)s1	none
CCN(CC)C(=O)C1CCCN(c2nc(Nc3cc(OC)c(OC)c(OC)c3)c3ncn(-c4ccsc4)c3n2)C1 (configuration not stated)	none
CC(=O)c1cccc(-c2ccc(C(=O)NCCc3ccc(O)cc3)s2)c1	none
c1ccc(OCCNc2ccnc(Nc3nccc4ccccc34)n2)cc1	none
c1ccc(N(c2ccc(N3CCOCC3)cc2)c2cc(-c3ncn(-c4ccccc4)n3)ccn2)cc1	none
c1cc(Nc2ccc(N3CCOCC3)cc2)nc(-c2ccc(N3CCOCC3)nc2)n1	ULK1 primary 60
CS(=O)(=O)Nc1ccc(-c2ccnc(Nc3ccc(C(O)(C(F)(F)F)C(F)(F)F)cc3)n2)cc1	none
N[C@@H]1CC[C@@H](C(=O)Nc2ccc3[nH]ncc3c2)C1	ULK1 primary 65
Cc1nccn1CC1CCc2c(c3ccccc3n2C)C1=O (configuration not stated)	none (no result: ASK1 primary)
Cc1cc(Nc2ccccc2)nc(-c2ccc(C(=O)N3CCN(C)CC3)cc2)n1	none
CCN(CC)CCC(=O)N1c2ccccc2Sc2ccc(Cl)cc21	none (no result: ASK1 primary)
COc1ccc(Nc2nc(Nc3ccc(OCCN4CCCCC4)cc3)c3ncn(C(C)C)c3n2)cc1	ULK1 primary 57.3
O=C1CCCN1CCCNc1nc(Nc2cccnc2)nc2nc[nH]c12	none
COc1ccc(Nc2ncc(Cl)c(Nc3ccccc3-c3ccn(C)n3)n2)cc1	none
NNCCc1ccccc1	none (no result: ASK1 primary)
CC(C)n1cnc2c(Nc3ccccc3)nc(Nc3ccccn3)nc21	ULK1 primary 49
N[C@H]1CC[C@@H](C(=O)Nc2ccc3[nH]ncc3c2)C1	ULK1 primary 72
O=C(NCCOc1ccccc1)c1ccnc(-c2csc3ccccc23)c1	none
CC(C)NC(=O)c1cccc(NC(=O)Nc2ccc(-c3ncnc4[nH]cc(Cl)c34)cc2)c1	ULK1 primary 70
N#Cc1cc(-c2ccnc(N3CCCCC3)n2)cc(N2CCOCC2)c1	none
Cc1cnc(CNc2cc(-c3ccccc3F)nc(-c3ccccn3)n2)nc1	none (no result: ASK1 primary)
CC(=O)Nc1ccc(Nc2ccnc(-c3ccc(N4CCOCC4)nc3)n2)cc1	none
c1ccc(Nc2ccnc(N3CCN(Cc4ccc5c(c4)OCO5)CC3)n2)cc1	none
CC(=O)Nc1ccc(Nc2nc(Nc3ccncc3)nc3c2ncn3C(C)C)cc1	ULK1 primary 66.5
CC(C)CCN1C(=O)C(C)(C)COc2cc(NC(=O)c3ccc4c(c3)OCO4)ccc21	none (no result: ASK1 primary)
CC(C)N(CCNc1ncnc2c1nc(N1CCOCC1)n2C(C)C)C(C)C	none
O=C(Nc1ccc2[nH]ncc2c1)C(O)c1ccc(Cl)cc1 (configuration not stated)	none
Nc1nc(NCc2cccnc2)cc(Nc2ccccc2)n1	none
COc1cc(Nc2nc(Nc3ccccn3)ncc2C)cc(OC)c1OC	ULK1 primary 51
CCCNc1nc(Nc2nccc3ccccc23)nc2c1ncn2-c1ccsc1	none
Cc1nn(C)c(C)c1-c1nc(NCCc2ccc(O)cc2)c2ncn(-c3ccsc3)c2n1	none
CC(C)n1cnc2c(Nc3ccc(N4CCOCC4)cc3)nc(Nc3cccnc3)nc21	ULK1 primary 49
COc1ccc(-c2nccc(N)n2)cn1	none
CC(=O)c1ccc(Nc2nccc(-c3ccc(NS(C)(=O)=O)cc3)n2)cc1	ULK1 primary 55
